According to the supplement of paper PMC10515830:
Structures can show the parent of a compound that is named as a salt.

Legend:
Conditions in all cases: 10 µM; exposure time 6 h
[1] = test system: Danio rerio larvae (5 dpf); assay: difference in excitability vs DMSO (percentage points); higher = more excitable than DMSO
Method in brief: (§1)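 In 96-well plates, 48 wild-type zebrafish larvae aged 5 dpf per compound received 100 µL egg water with library compound at 10 µM final for 6 h. Three hours into this, a 3-h programme of moving lines and 100 ms, 400Hz tones ran at 28.5 ℃ while plates were photographed every 6 s. Z-LaP Tracker scored the behaviours, and each is given as the compound mean minus the vehicle control mean in percentage points.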

[2] = test system: Danio rerio larvae (5 dpf); assay: difference in startle response vs DMSO (percentage points); higher = stronger startle than DMSO
Method in brief: as §1

[3] = test system: Danio rerio larvae (5 dpf); assay: difference in activity during first hour vs DMSO (percentage points); higher = more activity than DMSO
Method in brief: as §1

[4] = test system: Danio rerio larvae (5 dpf); assay: difference in habituation to acoustic stimuli vs DMSO (percentage points); higher = more habituation than DMSO
Method in brief: as §1

[5] = test system: Danio rerio larvae (5 dpf); assay: difference in combined optomotor response to red, green and blue moving lines vs DMSO (percentage points); higher = stronger optomotor response than DMSO
Method in brief: as §1

SMILES	difference in excitability [1]	difference in startle response [2]	difference in activity during first hour [3]	difference in habituation to acoustic stimuli [4]	difference [5]
Cc1cnc(NC(=O)C2=C(O)c3ccccc3S(=O)(=O)N2C)s1 [Meloxicam]	5.53	6.51	-3.33	3.11	4.63
CC(COc1ccccc1)N(CCCl)Cc1ccccc1 (stereo not given) [Phenoxybenzamine (hydrochloride)]	4.28	2.85	18.5	-1.54	2.87
CN1C2CCCC1CC(NC(=O)c1nn(C)c3ccccc13)C2 (stereo not given) [Granisetron (hydrochloride)]	5.31	0.419	15	0.641	7.51
NCCNCCNCCN [Trientine (hydrochloride)]	15.9	-0.163	13	-1.81	-9.36
CC(=O)OCC(=O)[C@@]1(O)CC[C@H]2[C@@H]3CCC4=CC(=O)CC[C@]4(C)[C@H]3C(=O)C[C@@]21C [Cortisone Acetate]	2.07	-1.29	1.26	3.11	-0.38
CC(S)C(=O)NCC(=O)O (stereo not given) [Tiopronin]	1.71	-1.91	3.62	-3.05	3.9
CCc1cccc2c3c([nH]c12)C(CC)(CC(=O)O)OCC3 (stereo not given) [Etodolac]	-4.84	7.75	13.6	4.08	3.56
O=C(c1ccc(OCCN2CCCCC2)cc1)c1c(-c2ccc(O)cc2)sc2cc(O)ccc12 [Raloxifene (hydrochloride)]	22	-0.808	-9.71	2.6	1.59
O=P(O)(O)C(O)(Cn1ccnc1)P(=O)(O)O [Zoledronic Acid (hydrate)]	-0.91	-0.172	2.53	0.128	6.76
CN1CCCC(n2nc(Cc3ccc(Cl)cc3)c3ccccc3c2=O)CC1 (stereo not given) [Azelastine (hydrochloride)]	19.9	1.87	-5.88	-2.38	3.47
CC1(C)O[C@@H]2C[C@H]3[C@@H]4CCC5=CC(=O)C=C[C@]5(C)[C@H]4[C@@H](O)C[C@]3(C)[C@]2(C(=O)CO)O1 [Desonide]	-1.81	-1.62	0.404	6.53	1.67
CC(C)(C(=O)c1cccnc1)c1cccnc1 [Metyrapone]	1.48	5.62	-0.661	1.75	4.5
C[C@@H](O[C@H]1OCCN(Cc2n[nH]c(=O)[nH]2)[C@H]1c1ccc(F)cc1)c1cc(C(F)(F)F)cc(C(F)(F)F)c1 [Aprepitant]	9.22	-5.06	6.23	-3.45	4.82
Cc1cc(NS(=O)(=O)c2ccc(N)cc2)no1 [Sulfamethoxazole]	0.0564	4.25	9.59	3.04	8.31
CCCCCN(C)CCC(O)(P(=O)(O)O)P(=O)(O)O [Ibandronate (sodium hydrate)]	-4.51	1.53	-2.16	7.06	-0.0828
CN1[C@@H]2CC[C@H]1C[C@@H](OC(c1ccccc1)c1ccccc1)C2 [Benztropine (mesylate)]	-5.24	-9.21	27.7	-9.38	-1.29
Cc1c(OCC(F)(F)F)ccnc1C[S@@+]([O-])c1nc2ccccc2[nH]1 [(R)-Lansoprazole]	7.16	4.39	7.03	-1.38	1.12
C/C(=C\c1csc(C)n1)[C@@H]1C[C@@H]2O[C@]2(C)CCC[C@H](C)[C@H](O)[C@@H](C)C(=O)C(C)(C)[C@@H](O)CC(=O)N1 [Ixabepilone]	0.28	-3.45	16.6	5.42	-1.72
COC(=O)N(C)c1c(N)nc(-c2nn(Cc3ccccc3F)c3ncccc23)nc1N [Riociguat]	1.63	0.148	7.75	4.38	-2.92
COc1cc2nccc(Oc3ccc(NC(=O)NC4CC4)c(Cl)c3)c2cc1C(N)=O [Lenvatinib]	13.6	6.75	-8.05	1.57	10.3
CCN(CCO)CCCC(C)Nc1ccnc2cc(Cl)ccc12 (stereo not given) [Hydroxychloroquine (sulfate)]	10.2	0.589	-2.91	4.81	-3.68
C[C@@H](O)[C@H]1C(=O)N2C(C(=O)O)=C(S[C@@H]3CN[C@H](CNS(N)(=O)=O)C3)[C@H](C)[C@H]12 [Doripenem (hydrate)]	0.847	-3.28	18.4	-1.56	-1.12
CC(C)Nc1cccnc1N1CCN(C(=O)c2cc3cc(NS(C)(=O)=O)ccc3[nH]2)CC1 [Delavirdine (mesylate)]	-2.46	-1.52	-9.21	7.6	-2.16
Cc1nc2n(c(=O)c1CCN1CCC(c3noc4cc(F)ccc34)CC1)CCCC2 [Risperidone]	14.4	5.09	7.15	4.04	-1.6
